The record followed here is PubChem BioAssay (NCI).

Among the test systems are HCT-15 colon; HT29 colon; SNB-75 CNS; SNB-19 CNS; U251 CNS; PC-3 prostate; SK-MEL-5 melanoma; UACC-62 melanoma; LOX IMVI melanoma; SK-MEL-28 melanoma.
Common to all, as to experiment: NCI-60 one-dose screen, 48 h (100 = growth as untreated, 0 = no growth, -100 = all killed)
Common to all, as to settings: 10 µM unless noted

Where “and” joins values, the source holds several entries; their conditions need not be identical. Identical values can stand only once. About 83,000 compounds went through this panel and 20% of them were active in at least one assay; those are over-represented in the sample as a whole.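 Treatment: one concentration, 48 hours, 96-well format. Scoring: percent growth, with anything below 10 considered active.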 Unmarked numbers belong to inactive results. Calls of active or inactive are those of the source.

`ClCc1ccc(Cl)c(Cl)c1`: the growth in the assay on HCT-15 colon is 98.6%; in the assay with HT29 colon it was 109%; with SNB-75 CNS, 104%; with SNB-19 CNS it was 96.6%; in the assay with U251 CNS, 100%; in the assay on PC-3 prostate, 91.9%. For the same compound, the growth in the assay with SK-MEL-5 melanoma is 92.2%; with UACC-62 melanoma it was 97.9%.
Consider `Cc1cc2c(cc1-c1ccnc(/C=C/C(=O)O)c1)C(C)(C)CCC2(C)C`, for which the growth was 86.1% in the assay with HCT-15 colon; 97.9% in the assay on HT29 colon; 80.3% in the assay on SNB-75 CNS; 90.7% in the assay on SNB-19 CNS; 84.1% in the assay on U251 CNS; 86.8% in the assay with PC-3 prostate. The growth in the assay on SK-MEL-5 melanoma is 67.9%; with UACC-62 melanoma it was 72.2%; in the assay with LOX IMVI melanoma it was 46.9%.
Turning to `O=C(O)C(F)F`, the growth in the assay with HCT-15 colon was 106%; in the assay on HT29 colon, 100%; with SNB-75 CNS it was 113%; with SNB-19 CNS it was 111%; in the assay with U251 CNS it was 108%; in the assay on PC-3 prostate it was 105%. Further, the growth in the assay on SK-MEL-5 melanoma was 99.7%; with UACC-62 melanoma, 102%.
Take `CC(=O)C(N)Cc1ccccc1` (stereo unspecified): the growth in the assay with HCT-15 colon is 103%; with HT29 colon it was 103%; in the assay on SNB-75 CNS it was 86.7%; with SNB-19 CNS, 99.3%; with U251 CNS it was 84.2%; in the assay with PC-3 prostate, 83.6%. The figures for the growth in the assay with SK-MEL-5 melanoma and in the assay with UACC-62 melanoma were 107% and 92.6%, respectively.
In the case of `CCCC1CCCCC12C(=O)NC(=O)NC2=O` (stereo unspecified), the growth is 94.3% and 106% with HCT-15 colon; 97.2% and 94.3% with HT29 colon; 100% and 87.2% with SNB-75 CNS; 96.2% and 110% in the assay with SNB-19 CNS; 97.8% and 102% in the assay on U251 CNS; 104% and 101% in the assay on PC-3 prostate. Further, the growth in the assay on SK-MEL-5 melanoma was 95.5% and 103%; in the assay on UACC-62 melanoma, 98.2% and 109%; with LOX IMVI melanoma, 97% and 97.1%.
As for `CCOC(=O)c1cncn1C(C)c1ccccc1` (stereo unspecified), the growth in the assay with HCT-15 colon is 106%; with HT29 colon it was 95.1%; with SNB-75 CNS, 94.3%; with SNB-19 CNS it was 106%; with U251 CNS, 100%; with PC-3 prostate, 97.9%. Moreover, the growth was 102% in the assay on SK-MEL-5 melanoma, 100% in the assay on UACC-62 melanoma and 101% in the assay on LOX IMVI melanoma.
As to `CSc1cc(/C=C(\C)[C@@H]2C[C@@H]3O[C@]3(C)CCC[C@H](C)[C@H](O)[C@@H](C)C(=O)C(C)(C)[C@@H](O)CC(=O)O2)n(CCNC(=O)OC(C)(C)C)n1`, the growth in the assay with HCT-15 colon is 37.1%; in the assay with HT29 colon, 28.2%; in the assay on SNB-75 CNS it was 43.9%; in the assay with SNB-19 CNS, 70.4%; with U251 CNS, 67.2%; in the assay with PC-3 prostate, 39%. For the same compound, the results for the growth with SK-MEL-5 melanoma, in the assay on UACC-62 melanoma and in the assay with LOX IMVI melanoma were 38.4%, 43.8% and 51.1%, respectively.
For `CCOC(=O)P(=O)(OCC)OCC`, the growth with HCT-15 colon was 101%; in the assay on HT29 colon, 102%; with SNB-75 CNS, 115%; with SNB-19 CNS it was 97.9%; in the assay with U251 CNS, 109%; in the assay on PC-3 prostate, 92.5%. The growth is 107% with SK-MEL-5 melanoma, 96.9% in the assay on UACC-62 melanoma and 91.6% in the assay with LOX IMVI melanoma.
On to `C=CC[PH+](c1ccccc1)c1ccccc1.C=CC[PH+](c1ccccc1)c1ccccc1.[Pt+2].[S-]c1nc2ccccc2[nH]1.[S-]c1nc2ccccc2[nH]1`, for which the growth in the assay on HCT-15 colon was 70%; with HT29 colon, -30.4% (active); with SNB-75 CNS it was -64.5% (active); with SNB-19 CNS, 5.65% (active); in the assay on U251 CNS it was -83% (active); in the assay on PC-3 prostate it was 9.47% (active). In addition, the growth in the assay with SK-MEL-5 melanoma is -94.9% (active); in the assay with UACC-62 melanoma, -48.9% (active); in the assay on LOX IMVI melanoma, -95% (active); in the assay with SK-MEL-28 melanoma, -47.1% (active).
Take `CC[C@H](C)[C@H](NC(=O)[C@H]1CCCCN1C)C(=O)N(C)[C@H](C[C@@H](OC(C)=O)c1nc(C(=O)N[C@@H](Cc2ccccc2)C[C@H](C)C(=O)O)cs1)C(C)C`: the growth in the assay with HCT-15 colon was 9.59% (active); with HT29 colon, -18.7% (active); with SNB-75 CNS it was 31.4%; in the assay with SNB-19 CNS, 36.7%; in the assay on U251 CNS, 15%; in the assay on PC-3 prostate it was 26.1%. The values for the growth in the assay on SK-MEL-5 melanoma, with UACC-62 melanoma and in the assay with LOX IMVI melanoma were -71.7% (active), 52.8% and 9.84% (active), respectively.
Consider `CC1=CC(=Nc2ccc(N(CCCl)CCCl)cc2)C=C(C)C1=O`, for which the growth is 8.95% (active) in the assay on HCT-15 colon; 11.1% in the assay on HT29 colon; 25.3% with SNB-75 CNS; 37.9% in the assay with SNB-19 CNS; 17.9% in the assay with U251 CNS; 41.6% with PC-3 prostate. Also, the growth with SK-MEL-5 melanoma was 22.8%; in the assay on UACC-62 melanoma it was 6.59% (active); in the assay with LOX IMVI melanoma, 16.9%.
As for `C[C@]12CC[C@H]3[C@@H](CC=C4c5nc(-c6ccc(Br)cc6)sc5CC[C@@]43C)[C@@H]1CC[C@@H]2O`, the growth with HCT-15 colon is 89.1%; in the assay on HT29 colon, 109%; in the assay with SNB-75 CNS it was 78.4%; in the assay with SNB-19 CNS, 84.4%; in the assay on U251 CNS, 63.4%; in the assay on PC-3 prostate it was 101%. Moreover, the figures for the growth in the assay on SK-MEL-5 melanoma, with UACC-62 melanoma and with LOX IMVI melanoma were 97.1%, 84.4% and 90%, respectively.
